Records with an inconclusive call do not appear. A call without a number means that no potency is given here. Calls of active or inactive are those of the source. Unless noted, calls follow the shape of the full dose curve.

The first assay is described as follows: cAMP Responsive Elements (CRE) small molecule agonists, cell-based qHTS assay (AID 1963590). The conditions noted are these: CRE-bla HEK293T, beta-lactamase FRET ratio, 3 h; series mostly up to 92.4 µM; activation: at the top concentration. In short, it runs like this: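 Beta-lactamase reporter readout: LiveBLAzer B/G FRET substrate, 2 h at room temperature, added after 3 h compound treatment of CRE-bla HEK 293T cells at 37 C/5% CO2.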
For orientation: qHTS replaces the single test concentration by a dilution series.
In the case of `N#Cc1ccccc1`, the Potency result is “inactive”. Turning to `C=C(CC(=O)O)C(=O)O`, the Potency entry is “inactive”. `O=C(OCC1CCC2OC2C1)C1CCC2OC2C1` (stereo not given): the Potency entry was “inactive”. As to `CC(=O)NS(=O)(=O)c1ccc(N)cc1`, the Potency entry was “inactive”. Regarding `CCCCNS(=O)(=O)c1ccccc1`, the Potency entry is “inactive”. In the case of `C[C@]12C=CC(=O)C=C1CC[C@H]1[C@@H]3C[C@@H](O)[C@](O)(C(=O)CO)[C@@]3(C)C[C@H](O)[C@@]12F`, the Potency result was “inactive”.

In the case of `Cc1cc(C)c(O)c(C)c1`, the Potency entry is “inactive”.

As for `Nc1ccc(S(=O)(=O)Nc2cnc3ccccc3n2)cc1`, the Potency result was “inactive”. Turning to `c1ccc2cc(Nc3ccc(Nc4ccc5ccccc5c4)cc3)ccc2c1`, the “activation” value was -0.911% (inactive). As to `COCCc1ccc(OCC(O)CNC(C)C)cc1` (stereo not given), the Potency result was “inactive”. For `COc1ccc([C@@H]2CC(=O)c3c(O)cc(O[C@@H]4O[C@H](CO[C@@H]5O[C@@H](C)[C@H](O)[C@@H](O)[C@H]5O)[C@@H](O)[C@H](O)[C@H]4O)cc3O2)cc1OC`, the Potency entry is “inactive”. Take `CC(=O)N[C@@H](CS)C(=O)O`: the Potency result is “inactive”. The same measure, in the same setting: the value for `OCC1CCCO1` (stereo not given) was “inactive”; that for `CC(=O)OCc1ccc2c(c1)OCO2` was “inactive”. For `Cc1cc(C)c(C)cc1C`, the Potency entry is “inactive”.

Turning to `CC1(C)C(=O)N(Cl)C(=O)N1Cl`, the Potency result was “inactive”. With `Cc1ccc(C)c(O)c1`, the Potency result is “inactive”. On to `NC(N)=S`, for which the Potency entry is “inactive”. Same read-out and setting: the entry for `CCCCCCCCCCO` is “inactive”; for `OCCOCCOCCOCCO` it is “inactive”.

For the molecule `CCCCCCCCCCCCCC(=O)O`, the Potency entry is “inactive”.

As for `O=S(=O)(O)c1ccc2cc(O)ccc2c1`, the Potency entry was “inactive”. For the molecule `Oc1ccc(Cc2ccccc2O)cc1`, the “activation” value was 0.066% (inactive). Turning to `ClC1=C(Cl)C(Cl)(Cl)C(Cl)=C1Cl`, the Potency result was “inactive”. On to `CCOC(=O)CC(=O)OCC`, for which the Potency entry is “inactive”. Turning to `CCCCOCCOCCOC(C)=O`, the Potency entry was “inactive”. Take `CC(=O)CC(=O)N(C)C`: the Potency entry was “inactive”. For `CC1=C(/C=C/C(C)=C/C=C/C(C)=C/C(=O)O)C(C)(C)CCC1`, the Potency result is “inactive”. For the molecule `CCCCCNCCCCC`, the Potency entry was “inactive”.

Turning to `O=C(CC(C(=O)OC1CCCCC1)S(=O)(=O)O)OC1CCCCC1` (stereo not given), the Potency result was “inactive”.

`CCCN(CCC)C(=O)SCC`: the Potency result is “inactive”.

Another assay in a line: cAMP Responsive Elements (CRE) small molecule antagonists, cell-based qHTS assay (AID 1963591; active = well fitted inhibition curve with a large enough effect in the signal ratio in the repeat runs, not every such curve was filed as active; the % refers to the signal ratio). The conditions noted are these: CRE-bla HEK293T, beta-lactamase FRET ratio; series mostly up to 92.4 µM; activity change, negative = inhibition: at the top concentration. The procedure, abridged:
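HEK293T CRE-bla; 18 h preincubation; compound pin-transfer; NKH477 0.25 uM final, 3 h, 37 C; LiveBLAzer FRET substrate 2 h RT.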
For the molecule `N#Cc1ccccc1`, the Potency result was “inactive”. As to `C=C(CC(=O)O)C(=O)O`, the Potency entry is “inactive”. As to `O=C(OCC1CCC2OC2C1)C1CCC2OC2C1` (stereo not given), the “activity change, negative = inhibition” value was 4.75% (inactive). In the case of `CC(=O)NS(=O)(=O)c1ccc(N)cc1`, the Potency entry is “inactive”. Take `CCCCNS(=O)(=O)c1ccccc1`: the Potency result was “inactive”.

`C[C@]12C=CC(=O)C=C1CC[C@H]1[C@@H]3C[C@@H](O)[C@](O)(C(=O)CO)[C@@]3(C)C[C@H](O)[C@@]12F`: the Potency result was “inactive”. For `Cc1cc(C)c(O)c(C)c1`, the Potency result is “inactive”.

Take `Nc1ccc(S(=O)(=O)Nc2cnc3ccccc3n2)cc1`: the “activity change, negative = inhibition” value was 10.3% [at 42.4 µM] (inactive). In the case of `c1ccc2cc(Nc3ccc(Nc4ccc5ccccc5c4)cc3)ccc2c1`, the “activity change, negative = inhibition” value was 8.18% (inactive). Take `COCCc1ccc(OCC(O)CNC(C)C)cc1` (stereo not given): the Potency entry is “inactive”.

Regarding `COc1ccc([C@@H]2CC(=O)c3c(O)cc(O[C@@H]4O[C@H](CO[C@@H]5O[C@@H](C)[C@H](O)[C@@H](O)[C@H]5O)[C@@H](O)[C@H](O)[C@H]4O)cc3O2)cc1OC`, the “activity change, negative = inhibition” value was 8.95% (inactive). As to `CC(=O)N[C@@H](CS)C(=O)O`, the Potency result is “inactive”.

As for `OCC1CCCO1` (stereo not given), the “activity change, negative = inhibition” value is -3.65% (inactive). Turning to `CC(=O)OCc1ccc2c(c1)OCO2`, the Potency result was “inactive”. For `Cc1cc(C)c(C)cc1C`, the Potency entry was “inactive”.

`Oc1c(Cl)cc(Cl)c(Cl)c1Cl`: the “activity change, negative = inhibition” value was 3.29% (inactive). Regarding `CC1(C)C(=O)N(Cl)C(=O)N1Cl`, the Potency result is “inactive”.

`NC(N)=S`: the Potency result was “inactive”.

Turning to `CCCCCCCCCCO`, the “activity change, negative = inhibition” value is -5.8% (inactive). Turning to `O=c1cc[nH]c(=S)[nH]1`, the Potency entry was “inactive”.

`CCCCCCCCCCCCCC(=O)O`: the Potency result is “inactive”. Still for that read-out and setting: the entry for `O=S(=O)(O)c1ccc2cc(O)ccc2c1` is “inactive”; for `ClC1=C(Cl)C(Cl)(Cl)C(Cl)=C1Cl` it is “inactive”. For the molecule `CC1(C)[C@@H]2CC[C@@]1(C)C(=O)C2`, the Potency result is “inactive”.

In the case of `CCOC(=O)CC(=O)OCC`, the “activity change, negative = inhibition” value was 6.97% (inactive). Turning to `CCCCOCCOCCOC(C)=O`, the Potency entry was “inactive”. Regarding `CCn1c2ccccc2c2cc(N)ccc21`, the Potency entry was “inactive”.

On to `CC(=O)CC(=O)N(C)C`, for which the Potency entry is “inactive”.

On to `C=CCCCCCCCCCC`, for which the Potency entry was “inactive”.

On to `CC1=C(/C=C/C(C)=C/C=C/C(C)=C/C(=O)O)C(C)(C)CCC1`, for which the “activity change, negative = inhibition” value is 6% [at 42.4 µM] (inactive). On to `CCCCCNCCCCC`, for which the Potency entry was “inactive”. In the case of `O=C(CC(C(=O)OC1CCCCC1)S(=O)(=O)O)OC1CCCCC1` (stereo not given), the Potency entry was “inactive”. For the molecule `CN(C)CCOC(=O)COc1ccc(Cl)cc1`, the “activity change, negative = inhibition” value was 0.0547% [at 42.4 µM] (inactive). For the molecule `CCCN(CCC)C(=O)SCC`, the Potency result was “inactive”.

For the origin of these results see PubChem BioAssay (Tox21).
